The subject of test [1] is Plasmodium falciparum Sir2 (PF13_0152, Sir2A). As to the kind of experiment: Plasmodium falciparum Sir2A binding compounds – biochemical, small-molecule microarray, 635 nm fluorescence, primary screen (AID 1098).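 Also: score merges spot fluorescence intensity with its signal-to-noise ratio.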 The settings on record: fluorescence 635 nm, higher = more signal.
The nature of test [2]: probe aDKK1 binding to arrayed compounds – biochemical, biotinylated probe, 635/667 nm fluorescence, primary screen (AID 1099).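 Also: score merges 667nm spot fluorescence with signal to noise across triplicate slides.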 Conditions: small-molecule microarray, higher = more signal.
Test [3] in a line: probe aCHRDL2 binding to arrayed compounds – biochemical, biotinylated probe, 635/667 nm fluorescence, primary screen (AID 1100). The settings on record: small-molecule microarray, higher = more signal.
A short description of test [4]: change in splice reporter luminescence, either direction, cell-based, HEK293, spliceosome inhibition project, primary screen (AID 1101).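 Also: HEK293 cells carrying a splicing-competent luciferase reporter gene; test concentration not given here.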 Conditions: HEK293 splicing luciferase reporter, 24 h, higher = more signal, called active from +8 up or from −8 down.
For test [5], the target named is Fibroblast growth factor 10 (Homo sapiens) (UniProt O15520). As to the kind of experiment: compounds binding fibroblast growth factor 10 – biochemical, small-molecule microarray, 635 nm fluorescence, primary screen (AID 1102). The settings on record: FGF10 binding, fluorescence 635 nm, higher = more signal.
Chain of Fibroblast growth factor 10 (Homo sapiens) (O15520 whole entry, looked up): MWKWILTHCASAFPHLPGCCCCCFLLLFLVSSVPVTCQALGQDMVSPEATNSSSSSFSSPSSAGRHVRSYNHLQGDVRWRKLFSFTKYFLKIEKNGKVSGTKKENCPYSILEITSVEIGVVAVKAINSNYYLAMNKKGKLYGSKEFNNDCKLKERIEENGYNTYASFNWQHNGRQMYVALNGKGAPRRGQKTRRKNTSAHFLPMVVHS
In test [6] the test system is glycogen synthase kinase-3 (GSK3A per assay name; protocol says GSK3B). As to the kind of experiment: compounds binding glycogen synthase kinase-3 – biochemical, small-molecule microarray, 635 nm fluorescence, GSK3A, primary screen (AID 1103). Also: the record names both GSK3A and GSK3B. The settings on record: fluorescence 635 nm, higher = more signal.
The target of test [7] is Epidermal growth factor receptor (Homo sapiens) (UniProt P00533). As to the kind of experiment: compounds binding epidermal growth factor receptor – biochemical, small-molecule microarray, 635 nm fluorescence, primary screen (AID 1104).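 Also: score merges 667 nm emission intensity with spot signal to noise over triplicate slides.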 Conditions: EGFR binding, higher = more signal.
Chain of Epidermal growth factor receptor (Homo sapiens) (P00533 whole entry, looked up): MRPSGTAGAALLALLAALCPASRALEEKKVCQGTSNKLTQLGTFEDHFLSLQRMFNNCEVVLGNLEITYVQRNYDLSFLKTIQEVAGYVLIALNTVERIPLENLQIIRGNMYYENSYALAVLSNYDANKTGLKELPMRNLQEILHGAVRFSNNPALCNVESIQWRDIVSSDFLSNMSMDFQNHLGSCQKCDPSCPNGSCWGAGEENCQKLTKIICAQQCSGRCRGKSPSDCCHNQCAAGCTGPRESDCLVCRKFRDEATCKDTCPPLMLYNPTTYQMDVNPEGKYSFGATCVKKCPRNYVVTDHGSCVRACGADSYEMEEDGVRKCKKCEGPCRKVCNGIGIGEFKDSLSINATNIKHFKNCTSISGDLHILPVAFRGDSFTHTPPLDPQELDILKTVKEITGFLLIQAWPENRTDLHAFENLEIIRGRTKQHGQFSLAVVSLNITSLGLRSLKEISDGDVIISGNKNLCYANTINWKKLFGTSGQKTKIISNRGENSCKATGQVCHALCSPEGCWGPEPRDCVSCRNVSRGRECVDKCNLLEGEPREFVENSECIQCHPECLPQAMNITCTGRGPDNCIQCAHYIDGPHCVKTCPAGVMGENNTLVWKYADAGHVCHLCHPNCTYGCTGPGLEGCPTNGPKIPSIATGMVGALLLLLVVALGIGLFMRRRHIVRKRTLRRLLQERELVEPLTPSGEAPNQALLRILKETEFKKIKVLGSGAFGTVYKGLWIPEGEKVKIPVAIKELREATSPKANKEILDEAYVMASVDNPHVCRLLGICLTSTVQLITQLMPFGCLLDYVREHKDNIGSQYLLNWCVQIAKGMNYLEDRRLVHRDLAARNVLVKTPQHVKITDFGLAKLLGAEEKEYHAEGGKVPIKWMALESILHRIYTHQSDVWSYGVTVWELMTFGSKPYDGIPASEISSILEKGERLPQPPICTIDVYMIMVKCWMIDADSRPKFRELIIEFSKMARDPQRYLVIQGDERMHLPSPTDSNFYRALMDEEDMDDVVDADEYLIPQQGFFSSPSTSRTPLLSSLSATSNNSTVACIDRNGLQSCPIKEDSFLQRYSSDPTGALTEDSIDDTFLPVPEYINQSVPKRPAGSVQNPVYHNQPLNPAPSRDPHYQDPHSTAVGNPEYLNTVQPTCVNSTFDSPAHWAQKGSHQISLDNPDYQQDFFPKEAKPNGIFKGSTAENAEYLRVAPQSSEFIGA
Test [8] has as its target Follistatin-related protein 3 (Homo sapiens) (UniProt O95633). In words: compounds binding follistatin-related protein 3 – biochemical, small-molecule microarray, 635 nm fluorescence, primary screen (AID 1105).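 Also: score merges emission near 667 nm and signal to noise per printed spot across three slides.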 The settings on record: FSTL3 binding, higher = more signal.
Test [9] deals with Dickkopf-related protein 1 (Homo sapiens) (UniProt O94907). As to the kind of experiment: small molecules binding DKK1 protein – biochemical, small-molecule microarray, 635 nm fluorescence scan, primary screen (AID 1106).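 Also: score merges emission near 667 nm with signal to noise over three replicate slides.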 The settings on record: higher = more signal.
Chain of Dickkopf-related protein 1 (Homo sapiens) (O94907 whole entry, looked up): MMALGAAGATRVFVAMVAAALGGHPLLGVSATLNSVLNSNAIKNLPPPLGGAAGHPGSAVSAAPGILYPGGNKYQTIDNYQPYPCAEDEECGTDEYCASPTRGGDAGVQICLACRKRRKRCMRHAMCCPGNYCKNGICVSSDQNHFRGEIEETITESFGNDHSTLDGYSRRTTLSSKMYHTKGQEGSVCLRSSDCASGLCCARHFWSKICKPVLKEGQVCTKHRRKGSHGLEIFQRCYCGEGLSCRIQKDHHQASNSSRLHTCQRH
For test [10], the system named is Inhibin beta A chain (activin A). As to the kind of experiment: small molecules binding activin A – biochemical, small-molecule microarray, 635 nm fluorescence scan, primary screen (AID 1107).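 Also: mouse activin A protein probed at 4.33 µg/mL on printed slides; score merges bound-protein fluorescence near 667 nm with spot signal-to-noise.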 Conditions: INHBA, higher = more signal.
The test system of test [11] is Human papillomavirus type 1a protein E7 (residues 44-93). In words: small molecules binding HPV E7 44-93 – biochemical, small-molecule microarray, residues 44-93, 635 nm fluorescence, primary screen (AID 1108).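 Also: E7 fragment applied at 1 µg/mL in TBST for 1 h at 4 C; score combines spot fluorescence with its signal to noise ratio.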 The settings on record: fluorescence 635 nm, higher = more signal.
Test [12] is described as follows: hepatitis C replication reporter changes, two-sided – Huh7 cells, luciferase reporter, HCV replication inhibitor project, primary screen (AID 1109).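 Also: huh7 hepatoma cells harbouring a luciferase neomycin HCV replicon reporter; luciferase luminescence as measure of HCV replicon replication; test concentration not given here.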 Conditions: Huh7 HCV replicon luciferase reporter, 48 h; higher = more signal. Background: A reporter such as luciferase makes a cellular process visible.
Test [13] deals with Left-right determination factor 2 (Homo sapiens) (UniProt O00292). In words: small molecules binding LEFTY2 protein – biochemical, small-molecule microarray, 635 nm fluorescence scan, primary screen (AID 1110). Conditions: higher = more signal.
Chain of Left-right determination factor 2 (Homo sapiens) (O00292 whole entry, looked up): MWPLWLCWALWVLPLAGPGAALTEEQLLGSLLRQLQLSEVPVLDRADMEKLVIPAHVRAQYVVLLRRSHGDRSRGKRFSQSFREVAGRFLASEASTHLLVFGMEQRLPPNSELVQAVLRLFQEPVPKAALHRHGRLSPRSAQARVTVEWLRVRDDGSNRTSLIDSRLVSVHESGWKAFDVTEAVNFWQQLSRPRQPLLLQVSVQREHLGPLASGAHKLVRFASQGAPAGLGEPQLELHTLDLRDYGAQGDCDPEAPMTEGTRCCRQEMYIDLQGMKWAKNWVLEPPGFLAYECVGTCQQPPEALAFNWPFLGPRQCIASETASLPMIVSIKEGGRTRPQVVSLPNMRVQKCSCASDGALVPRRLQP
The target in test [14] is Calmodulin-1 (Homo sapiens) (UniProt P0DP23). In words: small molecules binding calmodulin-1 with EGTA – biochemical, small-molecule microarray, Cy5-labelled CALM1, profiling panel (AID 1111).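 Also: labelled calmodulin applied in Tris saline Tween buffer holding calcium plus EGTA and DTT.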 Conditions: Cy5-CALM1 binding fluorescence, higher = more signal.
Test [15] has the same target. As to the kind of experiment: small molecules binding Ca-loaded calmodulin-1 – biochemical, small-molecule microarray, Cy5-labelled CALM1, plus calcium, artefact control for SMM control-protein annotation, profiling panel (AID 1112).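 Also: score merges spot fluorescence with signal to noise from triplicate slides.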 Conditions: Cy5-CALM1 binding fluorescence, higher = more signal.
A short description of test [16]: probe aWnt5a binding to arrayed compounds – biochemical, biotinylated probe, 635/667 nm fluorescence, primary screen (AID 1113).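 Also: score merges 667 nm fluorescence intensity with signal-to-noise per printed feature.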 The settings on record: small-molecule microarray, higher = more signal.
The nature of test [17]: probe aShh binding to arrayed compounds – biochemical, biotinylated probe, 635/667 nm fluorescence, primary screen (AID 1114).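 Also: probe is biotin-labelled aShh protein from a stem cell growth factor screen; measures binding of labelled protein to compounds printed on the slide; score merges feature fluorescence at 667 nm with signal-to-noise.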 Conditions: small-molecule microarray, higher = more signal.
Test [18] in a line: probe aNog binding to arrayed compounds – biochemical, biotinylated probe, 635/667 nm fluorescence, primary screen (AID 1115).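 Also: probe is biotinylated aNog protein used at 0.15 µg/mL for 1 h at 4 C; z-score combines 667 nm fluorescence of each spot with its signal to noise.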 Conditions: small-molecule microarray, higher = more signal.
Test [19] addresses Torsin-1A-interacting protein 1 (Homo sapiens) (UniProt Q5JTV8). In words: compound microarray binding of lysate hLAP1 – cell lysate, small-molecule microarray, COS7 lysate, 635/667 nm fluorescence, primary screen (AID 1116). The settings on record: 635 nm fluorescence, higher = more signal.
Test [20] concerns the target Alpha-bungarotoxin (Bungarus multicinctus) (UniProt P60615). In words: compounds binding labelled alpha-BTX control protein – biochemical, small-molecule microarray, Alexa647 label, 635/667 nm fluorescence, artefact control for SMM control protein annotation, profiling panel (AID 1117). The settings on record: alpha-BTX-A647 binding fluorescence, higher = more signal.

This passage reports composite z-score and z-score results from PubChem BioAssay.

Calls of active or inactive are those of the source.

Chain of Follistatin-related protein 3 (Homo sapiens) (O95633 whole entry, looked up): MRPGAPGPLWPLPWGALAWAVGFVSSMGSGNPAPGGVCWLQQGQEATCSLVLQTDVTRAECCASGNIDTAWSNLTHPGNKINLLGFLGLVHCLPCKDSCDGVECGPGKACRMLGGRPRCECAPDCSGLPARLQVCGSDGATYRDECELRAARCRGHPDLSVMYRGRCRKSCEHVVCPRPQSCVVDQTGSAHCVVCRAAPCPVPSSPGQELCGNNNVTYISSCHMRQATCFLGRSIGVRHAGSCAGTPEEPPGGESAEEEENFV
Chain of Torsin-1A-interacting protein 1 (Homo sapiens) (Q5JTV8 whole entry, looked up): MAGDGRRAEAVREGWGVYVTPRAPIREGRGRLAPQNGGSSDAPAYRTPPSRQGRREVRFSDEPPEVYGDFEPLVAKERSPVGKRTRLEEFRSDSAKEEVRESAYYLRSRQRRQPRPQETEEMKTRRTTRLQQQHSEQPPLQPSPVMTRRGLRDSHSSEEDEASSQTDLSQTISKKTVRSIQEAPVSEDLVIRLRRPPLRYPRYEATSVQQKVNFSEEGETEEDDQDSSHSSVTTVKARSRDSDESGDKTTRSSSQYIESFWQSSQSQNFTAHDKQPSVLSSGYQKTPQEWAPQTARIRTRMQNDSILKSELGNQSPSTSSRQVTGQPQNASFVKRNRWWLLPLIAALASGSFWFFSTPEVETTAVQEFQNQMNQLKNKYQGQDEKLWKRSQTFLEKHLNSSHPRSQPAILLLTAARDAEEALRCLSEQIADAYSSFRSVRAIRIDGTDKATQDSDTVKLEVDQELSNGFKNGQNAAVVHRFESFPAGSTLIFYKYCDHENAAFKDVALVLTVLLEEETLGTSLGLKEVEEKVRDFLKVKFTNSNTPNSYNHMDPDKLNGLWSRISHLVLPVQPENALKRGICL
Chain of Alpha-bungarotoxin (Bungarus multicinctus) (P60615 whole entry, looked up): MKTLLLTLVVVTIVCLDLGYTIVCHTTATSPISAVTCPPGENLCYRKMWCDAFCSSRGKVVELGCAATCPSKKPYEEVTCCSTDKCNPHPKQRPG

On to `COC(=O)C1=CC(c2ccc(CO)cc2)=CC(C2CC2)N(C)C=C1C(=O)OC` (stereo not given), for which the composite z-score in test [1] was 1.97; in test [2] it was 0.341; in test [3], 0.542; in test [5] it was 0.17; in [6] it was -0.373; in test [7], -0.125. The composite z-score in [8] was -0.172; in test [9], 0.466; in test [10], 0.606; in test [11], -0.139; in [13] it was -0.246; in [14], 1.52. The composite z-score in [15] is 0.454; in [16], -0.0179; in test [17], 0.111; in [18], 0.407; in test [19] it was 2.82; in [20], 3.09. The z-score is -1.93 (inactive) in [4] and -0.748 in test [12].
Consider `O=C(O)[C@H]1C[C@H]2C(=O)NCC(=O)N2[C@H]1c1cccc(OCCO)c1`, for which the composite z-score in test [1] was 1.69; in test [2], 0.809; in test [3], 0.725; in [5] it was 0.082; in test [6] it was 0.444; in test [7], 0.0343. The composite z-score in test [8] is 0.778; in test [9] it was 0.552; in test [10] it was 1.5; in test [11], 0.22; in test [13], -0.166; in [14] it was 0.338. Further, the composite z-score in test [15] amounted to 0.921; in test [16], 0.291; in test [17] it was 0.0118; in [18] it was 0.906; in test [19], 1.51; in [20], 1.81. The z-score was -0.387 (inactive) in [4] and 3.1 in test [12].
Take `C=CCN1C(=O)[C@]2(O[C@H](CCn3cc([C@H](O)c4ccccc4)nn3)[C@@H]([Si](C)(C)c3ccc(OC)cc3)[C@@H]2C)c2cc(N3CCOC3=O)ccc21`: the composite z-score in [1] is 0.147; in test [2], -0.228; in test [3] it was 0.0778; in test [5], -0.57; in [6], 0.387; in test [7], -0.754. For the same compound, the composite z-score in test [8] was -0.577; in test [9], -0.272; in test [10], 0.147; in [11] it was 0.724; in test [13] it was -0.69; in test [14], -0.169. Also, the composite z-score in test [15] is -0.367; in test [16], -0.16; in [17] it was -0.043; in test [18] it was -0.176; in test [19], 0.525; in [20] it was 0.479. The z-score was -2.35 (inactive) in test [4] and -3.64 in test [12].
For `C=CCC(OC(C)=O)[C@@H]1[C@@H](N(Cc2cccc3ccccc23)C(=O)c2cccc3ccccc23)c2cc(OCCCO)ccc2N1C(=O)Cc1ccc(OC)cc1` (stereo not given in full), the composite z-score amounted to 0.387 in test [1]; 0.15 in test [2]; 0.213 in test [3]; 0.481 in test [5]; 0.311 in test [6]; 0.129 in test [7]. Further, the composite z-score in test [8] was 0.478; in test [9] it was 0.388; in [10], 1.18; in test [11] it was -0.37; in test [13], 0.384; in test [14], 0.293. Further, the composite z-score in test [15] is 0.394; in [16], -0.0107; in test [17], 0.0284; in test [18], 0.466; in [19], 0.703; in [20], 0.549. For the same compound, the z-score was -2.53 (inactive) in test [4] and -0.348 in test [12].
Regarding `CC(C)C[C@@H]1NC(=O)[C@@]23C(=O)N[C@@H](Cc4ccccc4)C2[C@H](C)[C@@]2(C)O[C@H]2C3/C=C/CC/C=C/CNC(=O)[C@@H](C)NC1=O` (stereo not given in full), the composite z-score in test [1] was 0.624; in [2] it was -0.246; in [3], -0.722; in test [5], 1.39; in test [6] it was 0.374; in [7], 0.732. Besides, the composite z-score was 1.07 in [8]; 0.81 in test [9]; 1.29 in test [10]; -0.211 in [11]; 0.575 in [13]; -0.643 in test [14]. Besides, the composite z-score was -1.39 in test [15]; -0.154 in test [16]; -0.229 in test [17]; 0.117 in [18]; -0.152 in test [19]; -0.195 in test [20]. Moreover, the z-score in [4] was -0.585 (inactive); in test [12], 0.42.
As to `O=C1O[C@H](c2ccccc2)[C@H](c2ccccc2)N2[C@H]1[C@@H](C(=O)NC[C@H](O)c1ccccc1)[C@]1(C(=O)Nc3ccc(C#CC4(O)CCCCCC4)cc31)[C@H]2c1ccc(O)cc1`, the composite z-score in test [1] was 0.59; in [2], 0.601; in test [3] it was 0.471; in test [5] it was 1.05; in [6], 1.15; in [7], 0.251. For the same compound, the composite z-score in test [8] is 0.715; in test [9], 0.324; in test [10], -0.0905; in test [11], 1.35; in test [13] it was 0.462; in [14], 0.612. For the same compound, the composite z-score in [15] is 0.107; in [16] it was -0.0542; in test [17], -0.0769; in test [18], 0.528; in [19] it was 1.08; in test [20], 1.34. The z-score is 1.13 (inactive) in [4] and 0.34 in [12].
